Compounds without any hit were thinned out: in the full panel of roughly 79,000, 15% have a hit. Calls of active or inactive are those of the source. Cut-off read from the data, not from the text of the source: active = growth inhibition above about 70%; inactive = the rest.
Assays:
[1] = NCI Yeast Anticancer Drug Screen. Data for the rad52 strain (AID 147);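 note: 0% = growth of vehicle-treated control cultures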; conditions: S. cerevisiae rad52 mutant growth inhibition, active compounds read high
Summary of the method: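 Growth of repair-deficient yeast cells was compared between compound-treated and vehicle-treated cultures to give percent inhibition.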

[2] = NCI Yeast Anticancer Drug Screen. Data for the wt1 strain (AID 149);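 note: 0% = growth of vehicle-treated wt1 cultures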; conditions: S. cerevisiae wt1 strain (SPY 50644) growth inhibition, active compounds read high
Summary of the method: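 wt1 yeast, compound-treated; % growth inhibition vs vehicle control.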

[3] = NCI Yeast Anticancer Drug Screen. Data for the rad50EPP+ strain (AID 151);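 note: 0% = growth of vehicle-treated control cultures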; conditions: S. cerevisiae rad50 mutant strain, active compounds read high
Summary of the method: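 Measured: growth inhibition of rad50EPP+ yeast. Reference: vehicle-treated controls. Screen uses strains with defined genetic alterations in DNA damage repair or cell cycle control.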

[4] = NCI Yeast Anticancer Drug Screen. Data for the mgt1 strain (AID 153); conditions: S. cerevisiae mgt1 mutant growth inhibition, active compounds read high
Summary of the method: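 Compounds were applied to mgt1 mutant yeast, and growth was then compared against vehicle-treated control cultures to give percent inhibition.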

[5] = NCI Yeast Anticancer Drug Screen. Data for the rad50 strain (AID 155);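 note: 0% = growth of vehicle-only cultures of the same strain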; conditions: S. cerevisiae rad50 strain growth inhibition, active compounds read high
Summary of the method: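 Genetically altered yeast (DNA repair pathway); compound treatment; growth inhibition vs vehicle ctrl.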

[6] = NCI Yeast Anticancer Drug Screen. Data for the mec2-1 strain (AID 157); conditions: S. cerevisiae mec2-1 strain, active compounds read high
Summary of the method: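 Compounds were applied to mec2-1 yeast cells. Their growth was then compared with that of vehicle-treated cultures to give growth inhibition.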

[7] = NCI Yeast Anticancer Drug Screen. Data for the rad14 strain (AID 159);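 note: 0% = growth of vehicle-treated control cultures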; conditions: S. cerevisiae rad14 strain growth inhibition, active compounds read high
Summary of the method: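 Test compounds were applied to a repair-deficient yeast strain. Its growth was then compared with that of cultures given vehicle alone, and inhibition was expressed relative to those controls.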

[8] = NCI Yeast Anticancer Drug Screen. Data for the sgs1 mgt1 strain (AID 161);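 note: 0% = growth of cultures given vehicle only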; conditions: S. cerevisiae sgs1 mgt1 strain, active compounds read high
Summary of the method: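 Growth of a repair-deficient yeast mutant was monitored after compound treatment and expressed as inhibition relative to vehicle-treated cultures.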

[9] = NCI Yeast Anticancer Drug Screen. Data for the CLN2oe strain (AID 163);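 note: 0% = growth of vehicle-only control cultures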; conditions: S. cerevisiae CLN2oe strain, active compounds read high
Summary of the method: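 Cells of an engineered yeast line with disturbed cell-cycle regulation are treated with compound. Inhibition of growth is then calculated relative to the vehicle-treated reference.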

[10] = NCI Yeast Anticancer Drug Screen. Data for the cln2 rad14 strain (AID 165);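 note: 0% = growth equal to vehicle treated cultures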; conditions: S. cerevisiae cln2 rad14 strain, active compounds read high
Summary of the method: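 Strain: cln2 rad14 yeast, altered in cell cycle control and DNA damage repair. Read-out: growth inhibition vs vehicle.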

[11] = NCI Yeast Anticancer Drug Screen. Data for the bub3 strain (AID 167); conditions: S. cerevisiae bub3 mutant strain, active compounds read high
Summary of the method: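 Yeast carrying a defined mutation is treated with each compound, and growth is compared with that of vehicle-exposed cells to give inhibition.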

[12] = NCI Yeast Anticancer Drug Screen. Data for the sgs1 strain (AID 173);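 note: 0% = growth of vehicle-only control cultures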; conditions: S. cerevisiae sgs1 mutant, active compounds read high
Summary of the method: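 Strain with an altered DNA repair or cell cycle pathway exposed to compound. Growth then measured. Value = inhibition versus vehicle control.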

[13] = NCI Yeast Anticancer Drug Screen. Data for the mlh1 rad18 strain (AID 175); conditions: S. cerevisiae mlh1 rad18 strain growth inhibition, active compounds read high
Summary of the method: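 A repair-deficient yeast strain is exposed to test compound, and growth is scored relative to vehicle-treated controls.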

[14] = NCI Yeast Anticancer Drug Screen. Data for the rad18 strain (AID 177); conditions: S. cerevisiae rad18 mutant growth inhibition, active compounds read high
Summary of the method: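 DNA-repair-defective yeast; compound treatment; growth inhibition scored against vehicle.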

[15] = NCI Yeast Anticancer Drug Screen. Data for the mlh1 strain (AID 171);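 note: 0% = growth of vehicle-treated control cultures of the same strain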; conditions: S. cerevisiae mlh1 strain growth inhibition, active compounds read high
Summary of the method: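 Test agents were incubated with yeast bearing a defined DNA damage repair or cell cycle control alteration; values are growth inhibition normalised to vehicle-treated cultures.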

[16] = at 5.0 µM (retest, dose inferred, filed as 0.5)
[17] = at 50.0 µM (retest, dose inferred, filed as 5.0)

Measured: growth inhibition

O=C(NCCCCNCCCNC(=O)c1cc(-c2ccccc2)nc2ccccc12)c1cc(-c2ccccc2)nc2ccccc12
active: [1]; at 100.0 µM 92% | [2]; at 100.0 µM 91% | [3]; at 100.0 µM 91% | [4]; at 100.0 µM 94% | [5]; at 33.0 µM 81% | [5]; [17] 97% | [5]; at 50.0 µM 97% | [5]; at 100.0 µM 92% | [6]; at 50.0 µM 97.3% | [6]; at 100.0 µM 94% | [7]; at 33.0 µM 96% | [7]; at 100.0 µM 94% | [8]; at 50.0 µM 97.5% | [9]; at 100.0 µM 91% | [10]; at 50.0 µM 97.6% | [11]; at 50.0 µM 97.2% | [11]; at 100.0 µM 92% | [12]; at 100.0 µM 93% | [13]; [17] 92% | [14]; at 33.0 µM 89% | [14]; at 100.0 µM 91%
inactive: [1]; at 1.2 µM -1% | [1]; at 3.7 µM -1% | [1]; at 11.0 µM -3% | [1]; at 33.0 µM 40% | [2]; at 1.2 µM 6% | [2]; at 3.7 µM 2% | [2]; at 11.0 µM 2% | [2]; at 33.0 µM 5% | [3]; at 1.2 µM 1% | [3]; at 3.7 µM 4% | [3]; at 11.0 µM 12% | [3]; at 33.0 µM 32% | [4]; at 1.2 µM 2% | [4]; at 3.7 µM 2% | [4]; at 11.0 µM -1% | [4]; at 33.0 µM 59% | [5]; at 1.2 µM -5% | [5]; at 3.7 µM -5% | [5]; [16] -29% | [5]; at 11.0 µM -3% | [6]; at 1.2 µM -1% | [6]; at 3.7 µM -3% | [6]; [16] -15% | [6]; at 11.0 µM -4% | [6]; at 33.0 µM 56% | [6]; [17] 59% | [7]; at 1.2 µM 0% | [7]; at 3.7 µM -2% | [7]; at 11.0 µM 1% | [8]; [16] -16% | [8]; [17] 58% | [9]; at 1.2 µM 1% | [9]; at 3.7 µM -1% | [9]; at 11.0 µM -1% | [9]; at 33.0 µM 43% | [10]; [16] 40% | [10]; [17] 55% | [11]; at 1.2 µM -2% | [11]; at 3.7 µM -1% | [11]; [16] -8% | [11]; at 11.0 µM -2% | [11]; at 33.0 µM 50% | [11]; [17] 65% | [12]; at 1.2 µM 0% | [12]; at 3.7 µM 0% | [12]; at 11.0 µM 1% | [12]; at 33.0 µM 33% | [13]; [16] -13% | [13]; at 50.0 µM 39.5% | [14]; at 1.2 µM 0% | [14]; at 3.7 µM -1% | [14]; at 11.0 µM -1%

O=C(c1ccc(Cl)cc1)C1OC12C(=O)Nc1ccccc12 (stereo unspecified)
inactive: [1]; at 1.2 µM 20% | [2]; at 1.2 µM 1% | [2]; at 3.7 µM 25% | [3]; at 1.2 µM 17% | [4]; at 1.2 µM 31% | [5]; at 1.2 µM 13% | [6]; at 1.2 µM 38% | [7]; at 1.2 µM 24% | [9]; at 1.2 µM 5% | [9]; at 3.7 µM 40% | [11]; at 1.2 µM 43% | [15]; at 1.2 µM 8% | [12]; at 1.2 µM 8% | [14]; at 1.2 µM 6%
active: [1]; at 3.7 µM 99% | [1]; at 11.0 µM 99% | [1]; at 33.0 µM 99% | [1]; at 100.0 µM 99% | [2]; at 11.0 µM 98% | [2]; at 33.0 µM 98% | [2]; at 100.0 µM 99% | [3]; at 3.7 µM 99% | [3]; at 11.0 µM 99% | [3]; at 33.0 µM 99% | [3]; at 100.0 µM 99% | [4]; at 3.7 µM 100% | [4]; at 11.0 µM 100% | [4]; at 33.0 µM 100% | [4]; at 100.0 µM 99% | [5]; at 3.7 µM 99% | [5]; [16] 100% | [5]; at 11.0 µM 99% | [5]; at 33.0 µM 99% | [5]; [17] 99% | [5]; at 50.0 µM 99.5% | [5]; at 100.0 µM 99% | [6]; at 3.7 µM 99% | [6]; [16] 100% | [6]; at 11.0 µM 99% | [6]; at 33.0 µM 99% | [6]; [17] 100% | [6]; at 50.0 µM 99.7% | [6]; at 100.0 µM 99% | [7]; at 3.7 µM 99% | [7]; at 11.0 µM 99% | [7]; at 33.0 µM 99% | [7]; at 100.0 µM 99% | [8]; [16] 100% | [8]; [17] 100% | [8]; at 50.0 µM 99.5% | [9]; at 11.0 µM 99% | [9]; at 33.0 µM 99% | [9]; at 100.0 µM 98% | [10]; [16] 100% | [10]; [17] 100% | [10]; at 50.0 µM 99.7% | [11]; at 3.7 µM 99% | [11]; [16] 100% | [11]; at 11.0 µM 99% | [11]; at 33.0 µM 99% | [11]; [17] 100% | [11]; at 50.0 µM 99.7% | [11]; at 100.0 µM 99% | [15]; at 3.7 µM 99% | [15]; at 11.0 µM 99% | [15]; at 33.0 µM 99% | [15]; at 100.0 µM 99% | [12]; at 3.7 µM 99% | [12]; at 11.0 µM 99% | [12]; at 33.0 µM 99% | [12]; at 100.0 µM 99% | [13]; [16] 100% | [13]; [17] 100% | [13]; at 50.0 µM 99.5% | [14]; at 3.7 µM 99% | [14]; at 11.0 µM 99% | [14]; at 33.0 µM 98% | [14]; at 100.0 µM 99%

Reference: PubChem BioAssay (NCI)
